Measurements as given in PubChem BioAssay (NCI).
Compounds without any hit were thinned out: in the full panel of roughly 83,000, 20% have a hit.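 Results are percent growth after 48 hours of single-concentration exposure. 100 means growth as in untreated cells, lower positive values show inhibition; negative values down to -100 show cell death.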 Values without a mark were called inactive. The source made the active and inactive calls.

These compounds were tested on LOX IMVI melanoma (assay: NCI-60 one-dose screen, 48 h (100 = growth as untreated, 0 = no growth, -100 = all killed)). Conditions: 10 µM unless noted.
Protocol: Growth inhibition of the LOX IMVI human tumor cell line is measured as a screen for anti-cancer activity. Cells are grown in 96 well plates and exposed to the test compound for 48 hours. Compounds are tested at a single concentration, which is 10^-5 M for most compounds. The reported endpoint is percent growth (GI% or GIPRCNT), where numbers from 0 - 100% represent growth inhibition, and numbers from -100% - 0 represent cell death. For example, a value of 40 represents 60% growth inhibition. A value of 0 means no net growth occurred over the course of the experiment. A value of -40 indicates 40% of cells at the beginning of the experiment died by the end of the experiment. A value of -100 means all cells are dead at the end of the experiment.
NCI-60 Human Tumor Cell Lines Screen was performed using the standard one-dose NCI protocol, which is described in more detail at https://dtp.cancer.gov/discovery_development/nci-60/default.htm.
Compounds with GIPRCNT values below 10 were considered active. Activity score was based on GIPRCNT using the following formula: […]
Score is 0 for GIPRCNT values of 100 or above, 50 for GIPRCNT values of 0, and 100 for GIPRCNT values of -100.
COC(=O)c1cc(=O)nc(N/N=C/c2ccccc2O)s1 was tested, and the growth was 82.3%.
With Nc1nc2c(c3cnccc13)C(c1cccc(Br)c1)Cc1cnccc1-2 (stereo not given) the growth was 8.43% (active).
Compound CC(Br)c1nc2ccccc2cc1C(N)=O (stereo not given) has a growth of 85.6%.
C[n+]1c2ccccc2c(Nc2ccc(NS(=O)(=O)CCCCN=C(N)N)cc2)c2ccc(N)cc21 gave a growth of 33.5%.
Compound CCCCCCC(C(=O)OCC)(C(=O)OCC)C1CCCCCC1 has a growth of 101%.
With O=C(Cc1ccccc1[N+](=O)[O-])c1ccc2c(c1)OCO2 the growth was 96.9%.
Br/C(=N\Nc1nn[nH]n1)c1ccccc1 showed a growth of 86.3%.
COc1cc(OC)c(/C=C/c2ccc3ccccc3[n+]2C)c(OC)c1 was tested, and the growth was -33.2% (active).
Compound O=C(/C=C\c1ccccc1Cl)c1ccccc1 has a growth of 82.1%.
Work on CC(C)(C)c1cc(C[P+](c2ccc(Cl)cc2)(c2ccc(Cl)cc2)c2ccc(Cl)cc2)cc(C(C)(C)C)c1O yielded a growth of 92.6%.
O=c1[nH]c(=S)[nH]c(O)c1/C=C1\C=Nc2ccccc21 showed a growth of 67%.
Compound CCOC(=O)C1CCCN1C(=O)C1(NC(C)=O)CCCC1 (stereo not given) has a growth of 104%.
Compound COC(=O)c1cc(O)c2cc3c(cc2c1-c1cc(OC)c(OC)c(OC)c1)OCO3 has a growth of 29.7%.
O=c1c(N=Nc2nccs2)c(-c2ccccc2)[nH]n1-c1nc(-c2ccccc2)cs1 showed a growth of 44.3%.
C[C@H]1C[C@@H](n2cnc3c(N)nccc32)[C@H](O)[C@@H]1O was tested, and the growth was 79.8%.
NC(N)=N/N=C/c1cccc(Br)c1 was tested, and the growth was 89.6%.
Compound CCCCS(=O)(=O)c1cc(Nc2ccc(O)c3c2C(=O)c2ccccc2C3=O)ccc1C has a growth of 51.5%.
COc1ccc(Oc2[nH]n(C3=Nc4ccccc4Sc4ccccc43)c(=O)c2C#N)cc1 gave a growth of 95.3%.
With COc1cc2ncnc(-n3ncc4cc(NC(=O)Nc5ccc(Cl)c(C)c5)ccc43)c2cc1OC the growth was 98%.
CCOc1ccc(/C=N/NC(=O)c2cccc3ccccc23)cc1OCC showed a growth of 92.7%.
In the case of COc1ccccc1CNCCCN1C(=O)c2ccc3c4c(ccc(c24)C1=O)C(=O)N(CCCNCc1ccccc1OC)C3=O, the growth is reported as -63.1% (active).
CC(C)C(=O)c1ccc(Cl)s1 showed a growth of 91%.
O=C(CN1C(=O)NC(c2ccccc2)(c2ccccc2)C1=O)c1ccc(N2CCCC2)cc1 was tested, and the growth was 74.2%.
For CCC(C)[C@H](NC(=O)Nc1cc(C(F)(F)F)cc(C(F)(F)F)c1)C(=O)N[C@@H](Cc1cn(C)cn1)C(=O)OC (stereo not given in full), the growth was -81.2% [100 µM] (active).
In the case of Cc1ccc(S(=O)(=O)N/N=C2\CC3CCC2C3)cc1 (stereo not given), the growth is reported as 103%.
CC(C)(C)OC(=O)N1C/C(=C\c2ccccc2)C(=O)/C(=C/c2ccccc2)C1 showed a growth of 95.1%.
CC(=N\N=C(N)N)/C(=N/N=C(N)N)c1ccccc1 gave a growth of 95.6%.
Clc1ccc(N/N=C/c2ccccn2)nc1 was tested, and the growth was -6.42% (active).
With COc1ccc(-c2nnc(SCC(=O)Nc3ccc(C(=O)/C=C/c4cc(OC)c(OC)c(OC)c4)cc3)n2-c2ccccc2)cc1OC the growth was -88.5% [100 µM] (active).
Compound O=C1NCCN1/N=C/c1c(Cl)nc2n1CCS2 has a growth of 101%.
In the case of CC1CCCCC[N+]12CCCC2 (stereo not given), the growth is reported as 95.8%.
O=C1CSC(c2ccccc2Cl)N1c1nnc(-c2ccncc2)o1 (stereo not given) was tested, and the growth was 102%.
CCCCN(CCCC)CC(O)CN(CC)CC (stereo not given) showed a growth of 96.1%.
Brc1c(-c2ccncc2)nc2n1CCS2 showed a growth of 89.4%.
Nc1ccc(S(=O)(=O)c2ccc(NO)cc2)cc1 showed a growth of 99.5%.
COC(c1ccccc1)C(Br)C(=O)c1ccccc1 (stereo not given) showed a growth of 97.8%.
Compound CNc1ccc(Nc2ccc(S(=O)(=O)O)cc2)c2c1C(=O)c1ccccc1C2=O has a growth of 88.2%.
In the case of CC(=O)O.[In], the growth is reported as 35.3%.
For CCOC(=O)CSSCC(=O)OCC, the growth was 111%.
CC(C)CCCCCOC(=O)c1ccccc1SSc1ccccc1C(=O)OCCCCCC(C)C was tested, and the growth was 100%.
